# In the library only some 3.2% were active in any assay of this set; here they are far more common.
# FAS-TE inh – blocks the thioesterase domain of human fatty acid synthase. P49327. recombinant FAS-TE, OMFH fluorogenic substrate, fluorescence endpoint. inhibition, % at 15 µM. hit rate 0.67% among 360,000. AID 602261;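 active = compounds whose normalised, plate-corrected inhibition of enzyme fluorescence in the single-dose primary screen is 50% or more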;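 also: 0% = DMSO with enzyme and 100% = substrate without enzyme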
# CRFR2-BP antag – antagonists of CRF-binding protein/CRF-R2 receptor complex; HEK293 CRF-R2/CRF-BP, CRF-induced calcium fluorescence; inhibition, % at 11.8 µM; hit rate 0.59% among 350,000; AID 588475;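 active = inhibition of the ligand-induced calcium signal above about 50% at the single tested concentration, limit read from the data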
# Cardio protect – modulators protecting cardiomyocytes from myocardial damage. H9c2 cardiomyocytes, H2O2 injury protection, ATPLite, 2 h. protection from H2O2 cell death, % at 20 µM. hit rate 0.63% among 360,000. AID 588492;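 active = compounds giving at least 50% protection of heart cells from peroxide-induced death in the single-dose screen, raw or plate-pattern-corrected value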;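 also: 0% = DMSO wells with peroxide and 100% = DMSO wells without peroxide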
# CRFR2-BP ag – agonists of human CRF-binding protein/CRF-R2 receptor complex; HEK293 CRF-R2/CRF-BP, calcium dye fluorescence (FLIPR); percent of saturating CRF peptide response; activation, % at 13.2 µM; hit rate 0.46% among 350,000;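 active = activation of at least 50%, plus an integration ratio under a set limit after plate pattern correction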;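 also: plate controls were neutral control wells without compound for no effect and CRF at EC100 for full effect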
# PfGluPho inh – PfG6PD (Plasmodium falciparum) enzyme inhibition; PfGluPho enzyme, NADPH resazurin-diaphorase fluorescence; inhibition, % at 20 µM; hit rate 0.78% among 350,000; AID 504690;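 active = inhibition reaching at least a set limit at 20 µM in the primary screen, cut at about 59% in these data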;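 also: 0% = DMSO wells with substrate and 100% = DMSO wells lacking glucose-6-phosphate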
# aDG glyco act – alpha-DG glycosylation activation; hit rate 0.22% among 360,000; activation, % at 10 µM; AID 624168; Pro5-aDG cells, alpha-DG glycosylation AlphaScreen (IIH6); 0% Pro5, 100% B10-LARGE cell signal;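 active = activation of at least 8% versus controls, or a plate z-score of at least 8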;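 also: Pro5 are CHO cells carrying HIG-tagged alpha-DG that lacks glycosylation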
# FAS-TE conf – confirmation of human fatty acid synthase thioesterase inhibitors; hit rate 45% among 2,300; inhibition, % at 15 µM; recombinant FAS-TE, OMFH fluorogenic substrate, fluorescence; shares compounds with FAS-TE inh;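 active = compounds inhibiting the enzyme by at least 50% at 15 µM in any one of the replicates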;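 also: 0% = enzyme with DMSO only and 100% = wells lacking enzyme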
# The depositor's hits bear a star; · = no result given.
SMILES,FAS-TE inh,CRFR2-BP antag,Cardio protect,CRFR2-BP ag,PfGluPho inh,aDG glyco act,FAS-TE conf
CCOc1ccccc1N(CC(=O)N1CCC(C)CC1)S(=O)(=O)c1ccc(C)cc1,12,-8,-6,0,-11,0,·
C[C@]12C(=O)N(c3ccc(Br)cc3)C(=O)N1[C@H]1c3ccccc3OC[C@@H]1[C@H]2c1ccccc1,85*,-11,1,6,4,0,-7
Cc1ccc(NC(=O)Cn2nc(-c3ccco3)ccc2=O)cc1Cl,50*,-3,-1,-1,9,0,33
COC(=O)CCN1CCc2cc(N=Nc3ccc([N+](=O)[O-])cc3)ccc21,4,19,-9,-2,0,0,·
C=CCn1c(SCc2csc(-c3ccc(C)cc3)n2)nnc1-c1ccccc1OC,5,-2,-14,-4,7,0,·
COc1cccc(-n2c(SCC(=O)Nc3sc4c(c3C(N)=O)CCC4)nc3ccccc3c2=O)c1,77*,17,11,-3,-6,0,7
CCc1cccc2sc(N3CCN(C(=O)c4ccc([N+](=O)[O-])o4)CC3)nc12,52*,5,2,0,21,0,40*
Cc1ccc(-c2c(C(=O)N(C)Cc3ccccc3)oc(=O)c3ccccc23)cc1,54*,12,-4,2,-2,0,51*
O=C(/C=C/c1cccs1)N1CCC2(CC1)Oc1ccc(Cl)cc1C(=O)C21CC(c2ccccc2)=NO1 (stereo unspecified),73*,-5,-13,1,0,0,10
CC1Cc2ccccc2N1C(=O)CSc1nnnn1Cc1ccccc1 (stereo unspecified),15,-45,-10,0,2,0,·
CCCCCOC(=O)C1=C(C)Nc2nnnn2C1c1ccccc1Cl (stereo unspecified),29,-20,-5,-2,8,0,·
N#CCC(=O)Nc1ccc(C(=O)NCc2ccccn2)cc1,-8,-14,11,0,-14,0,·
O=C(c1cc(-c2ccc(Cl)cc2Cl)on1)N1CCOCC1,-5,2,-15,0,0,1,·
Cn1c(N)c(C(=O)COC(=O)c2ccccc2C(F)(F)F)c(=O)n(C)c1=O,-4,-1,-3,-1,16,0,·
O=C(Nc1nnc(S(=O)(=O)N2CCOCC2)s1)c1cccc(F)c1,-3,44,-10,-4,51,0,·
Cc1ccc(S(=O)(=O)Nc2ccc3nc(-c4cccn4C)[nH]c3c2)cc1,3,10,-7,1,21,0,·
CC(C)(C)c1ccc(C(=O)NCc2ccc(Cl)cc2)cc1,6,-5,-3,-1,-13,0,·
Nc1nc(SCc2ccc(Cl)cc2Cl)nc2nc3c(cc12)CCCC3,2,23,-28,-2,-4,0,·
O=C(Nc1nc2ccccc2s1)c1ccc(N2CCCCC2)c([N+](=O)[O-])c1,54*,0,-4,-2,36,0,3
CC(C)Cn1c(N)c(C(=O)COC(=O)c2cc3ccccc3cc2O)c(=O)n(C)c1=O,82*,-2,-11,0,8,2,2
Cc1ccc2nc(SCC(=O)Nc3ccc(F)c([N+](=O)[O-])c3)[nH]c2c1,62*,16,0,-1,12,4,68*
O=C(COc1ccc(Br)cc1)NCCCn1ccnc1,-3,2,-1,-2,-21,0,·
CCO[C@H]1OC(C(=O)NCc2ccccc2)=C[C@@H](C2CCCCC2)[C@@H]1CCCO,57*,-11,-1,-1,9,0,63*
Cc1cc(-c2ccc(/C=N/n3cnnc3)o2)c(C)c([N+](=O)[O-])c1,60*,-5,1,-4,5,0,39*
C[C@H](CO)N1C[C@H](C)[C@H](CN(C)S(=O)(=O)c2ccc(Cl)cc2)OCc2ccccc2-c2c(n(C)c3ccccc23)C1=O,69*,-31,-18,3,10,0,28
SMILES,FAS-TE inh,CRFR2-BP antag,Cardio protect,CRFR2-BP ag,PfGluPho inh,aDG glyco act,FAS-TE conf
CC[C@@]12C(=O)N(c3cccc(Cl)c3)C(=O)N1[C@H](c1cccc(C)c1)[C@@H]1C(=O)N(Cc3ccccc3)C(=O)[C@@H]12,17,-9,4,1,19,0,·
CCN(c1ccccc1)S(=O)(=O)c1cc(NC(=O)Nc2ccccc2C#N)ccc1Cl,16,-7,-4,9,4,1,·
CSCCC(NC(=O)c1ccc(Cl)c([N+](=O)[O-])c1)C(=O)N1CCN(C/C=C/c2ccccc2)CC1 (stereo unspecified),58*,-28,2,2,6,0,59*
Cc1cc(N2CCN(C(c3ccccc3)c3ccc(Cl)cc3)CC2)n2ncnc2n1 (stereo unspecified),58*,0,-3,-1,-2,0,21
CSc1nc(C)nc(N/C=C(\C#N)S(=O)(=O)c2ccccc2Cl)n1,-1,2,1,-2,-4,0,·
CCN(C(=O)COC(=O)c1cc([N+](=O)[O-])ccc1N1CCOCC1)c1ccccc1,78*,7,-2,0,-1,-1,71*
O=S(=O)(c1ccc(-c2csc(-c3cccnc3)n2)cc1)N1CCCC1,81*,-6,2,0,5,0,86*
COc1cc(C(=O)COC(=O)c2cc([N+](=O)[O-])ccc2N2CCOCC2)ccc1OC(F)F,55*,2,6,0,7,0,57*
COc1ccc(NC(=S)N(CCN2CCOCC2)Cc2cc3cc4c(cc3[nH]c2=O)OCCO4)cc1,-2,-2,12,-1,6,0,·
Cc1ccc(C(C)C)c(OCC(=O)Nc2ccccc2N2CCN(C)CC2)c1,8,-8,34,-1,15,0,·
O=C(c1ccccc1)c1cccs1,0,-1,-2,1,-7,0,·

# Bioassay records (PubChem BioAssay)
